From PubChem BioAssay AID1159580 (chemical genetic matrix, 2015)
Out of some 5,500 compounds screened, about 2,000 (36%) were called active. Not shown: some 18% with an inconclusive outcome. Rule as the data show it: active = normalized growth mostly below about 0.91 (no sharp cut-off); inconclusive = no clear call, values can overlap the other calls; inactive = mostly above about 0.92. The list shows a part of the results.

Test: chemical genetic growth profiling, strain panel (AID 1159580);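 also: tested at 20 µM; growth read once vehicle control cultures reached saturation at 30 °C; 1 = growth at the plate median or of vehicle wells; lower values mean less growth of the strain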
Conditions: S. cerevisiae deletion strains, growth OD

Measured: normalized growth

CS(=O)(=O)c1sc(C(=O)Sc2ccc(Cl)cc2)c2c1C=CCC2
active: locus YAR019C, strain CDC15, hits give low values 0.857 | locus YBL105C, strain PKC1, hits give low values 0.868 | locus YBR135W, strain CKS1, hits give low values 0.855 | locus YBR136W, strain MEC1, hits give low values 0.867 | locus YBR160W, strain CDC28, hits give low values 0.873 | locus YDL017W, strain CDC7, hits give low values 0.881 | locus YDL028C, strain MPS1, hits give low values 0.88 | locus YDL108W, strain KIN28, hits give low values 0.866 | locus YDL132W, strain cdc53, hits give low values 0.848 | locus YDL214C, strain PRR2, hits give low values 0.42 | locus YDR052C, strain DBF4, hits give low values 0.903 | locus YDR054C, strain cdc34, hits give low values 0.771 | locus YDR226W, strain ADK1, hits give low values 0.869 | locus YDR477W, strain SNF1, hits give low values 0.339 | locus YER123W, strain YCK3, hits give low values 0.368 | locus YER133W, strain GLC7, hits give low values 0.416 | locus YFL009W, strain cdc4, hits give low values 0.857 | locus YFL029C, strain CAK1, hits give low values 0.853 | locus YFR003C, strain YPI1, hits give low values 0.881 | locus YFR019W, strain FAB1, hits give low values 0.327 | locus YFR028C, strain CDC14, hits give low values 0.871 | locus YGR040W, strain KSS1, hits give low values 0.437 | locus YGR052W, strain FMP48, hits give low values 0.492 | locus YGR092W, strain DBF2, hits give low values 0.174 | locus YHR030C, strain SLT2, hits give low values 0.374 | locus YHR079C, strain IRE1, hits give low values 0.349 | locus YHR082C, strain KSP1, hits give low values 0.511 | locus YHR205W, strain SCH9, hits give low values 0.206 | locus YIL147C, strain SLN1, hits give low values 0.886 | locus YJL095W, strain BCK1, hits give low values 0.369 | locus YJL157C, strain FAR1, hits give low values 0.358 | locus YJR016C, strain ILV3, hits give low values 0.862 | locus YJR066W, strain TOR1 (second series), hits give low values 0.103 | locus YJR066W, strain TOR1, hits give low values 0.353 | locus YKL048C, strain ELM1, hits give low values 0.532 | locus YKL067W, strain YNK1, hits give low values 0.428 | locus YKL101W, strain HSL1, hits give low values 0.371 | locus YKL193C, strain SDS22, hits give low values 0.845 | locus YKL203C, strain TOR2, hits give low values 0.379 | locus YLR113W, strain HOG1, hits give low values 0.3 | locus YLR133W, strain CKI1, hits give low values 0.423 | locus YLR403W, strain SFP1, hits give low values 0.217 | locus YML070W, strain DAK1, hits give low values 0.397 | locus YMR001C, strain CDC5, hits give low values 0.836 | locus YMR205C, strain PFK2 (second series), hits give low values 0.458 | locus YMR277W, strain FCP1, hits give low values 0.838 | locus YNL006W, strain LST8, hits give low values 0.873 | locus YNL020C, strain ARK1, hits give low values 0.39 | locus YNL161W, strain CBK1, hits give low values 0.862 | locus YNL183C, strain NPR1, hits give low values 0.418 | locus YNL207W, strain RIO2, hits give low values 0.842 | locus YNL222W, strain SSU72, hits give low values 0.856 | locus YNL307C, strain MCK1 (second series), hits give low values 0.221 | locus YOL078W, strain AVO1, hits give low values 0.839 | locus YOL136C, strain PFK27, hits give low values 0.375 | locus YOR061W, strain CKA2, hits give low values 0.256 | locus YOR119C, strain RIO1, hits give low values 0.527 | locus YOR231W, strain MKK1, hits give low values 0.353 | locus YOR329C, strain SCD5, hits give low values 0.876 | locus YPL031C, strain PHO85, hits give low values 0.308 | locus YPL153C, strain RAD53, hits give low values 0.279 | locus YPL204W, strain HRR25, hits give low values 0.286 | locus YPL209C, strain IPL1, hits give low values 0.854 | locus YPL256C, strain CLN2, hits give low values 0.521 | locus YPR025C, strain CCL1, hits give low values 0.863 | strain TSCII, hits give low values 0.841
inactive: locus YDL101C, strain DUN1, hits give low values 0.92 | locus YJL128C, strain PBS2, hits give low values 0.894 | locus YPR106W, strain ISR1, hits give low values 0.928 | locus YPR111W, strain DBF20, hits give low values 0.929 | strain NNK1, hits give low values 0.907
